Results reported in PubChem BioAssay AID1159580 (chemical genetic matrix, 2015).
Where “and” joins values, the source holds several entries; their conditions need not be identical. Identical values can stand only once. The campaign covered roughly 5,500 compounds. About 2,000 (36%) were called active. Inconclusive results (about 18%) are left out. Rule as the data show it: active = normalized growth mostly below about 0.91 (no sharp cut-off); inconclusive = no clear call, values can overlap the other calls; inactive = mostly above about 0.92. The list shows a part of the results.

Assay: chemical genetic growth profiling, strain panel (AID 1159580);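 also: tested at 20 µM; growth read once vehicle control cultures reached saturation at 30 °C; 1 = growth at the plate median or of vehicle wells; lower values mean less growth of the strain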
Details: growth OD

Measured: normalized growth

C=C1C(N)CC2CC1C2(C)C (stereo not given)
inactive: S. cerevisiae deletion strains, locus YAL021C, strain ccr4, stronger effect = lower value 1.01 | S. cerevisiae deletion strains, locus YAL026C, strain drs2, stronger effect = lower value 1.01 | S. cerevisiae deletion strains, locus YAL030W, strain snc1, stronger effect = lower value 1.01 | S. cerevisiae deletion strains, locus YBL061C, strain skt5, stronger effect = lower value 1 | S. cerevisiae deletion strains, locus YBR009C, strain hhf1, stronger effect = lower value 1.01 | S. cerevisiae deletion strains, locus YBR021W, strain FUR4, stronger effect = lower value 1 | S. cerevisiae deletion strains, locus YBR023C, strain chs3, stronger effect = lower value 0.985 | S. cerevisiae deletion strains, locus YBR171W, strain sec66, stronger effect = lower value 0.99 | S. cerevisiae deletion strains, locus YBR229C, strain ROT2, stronger effect = lower value 1.01 | S. cerevisiae deletion strains, locus YBR231C, strain swc5, stronger effect = lower value 0.999 | S. cerevisiae deletion strains, locus YBR279W, strain paf1, stronger effect = lower value 0.997 | S. cerevisiae deletion strains, locus YCL011C, strain gbp2, stronger effect = lower value 0.983 | S. cerevisiae deletion strains, locus YCL016C, strain dcc1, stronger effect = lower value 1.01 | S. cerevisiae deletion strains, locus YCL029C, strain bik1, stronger effect = lower value 1.02 | S. cerevisiae deletion strains, locus YCL069W, strain vba3, stronger effect = lower value 0.996 | S. cerevisiae deletion strains, locus YCR088W, strain abp1, stronger effect = lower value 0.989 | S. cerevisiae deletion strains, locus YDL005C, strain med2, stronger effect = lower value 0.991 | S. cerevisiae deletion strains, locus YDL035C, strain GPR1, stronger effect = lower value 0.994 | S. cerevisiae deletion strains, locus YDL040C, strain nat1, stronger effect = lower value 0.994 | S. cerevisiae deletion strains, locus YDL074C, strain BRE1, stronger effect = lower value 1.02 | S. cerevisiae deletion strains, locus YDL101C, strain DUN1, stronger effect = lower value 1.03 | S. cerevisiae deletion strains, locus YDL134C, strain PPH21, stronger effect = lower value 1.03 | S. cerevisiae deletion strains, locus YDL185W, strain tfp1, stronger effect = lower value 1.01 | S. cerevisiae deletion strains, locus YDL192W, strain arf1, stronger effect = lower value 0.996 | S. cerevisiae deletion strains, locus YDR001C, strain nth1, stronger effect = lower value 1 | S. cerevisiae deletion strains, locus YDR069C, strain doa4, stronger effect = lower value 0.98 | S. cerevisiae deletion strains, locus YDR101C, strain arx1, stronger effect = lower value 0.979 | S. cerevisiae deletion strains, locus YDR137W, strain rgp1, stronger effect = lower value 1 | S. cerevisiae deletion strains, locus YDR150W, strain NUM1, stronger effect = lower value 0.998 | S. cerevisiae deletion strains, locus YDR159W, strain sac3, stronger effect = lower value 0.975 | S. cerevisiae deletion strains, locus YDR162C, strain NBP2, stronger effect = lower value 1.01 | S. cerevisiae deletion strains, locus YDR195W, strain ref2 0.977 | S. cerevisiae deletion strains, locus YDR297W, strain sur2, stronger effect = lower value 1 | S. cerevisiae deletion strains, locus YDR318W, strain mcm21, stronger effect = lower value 1 | S. cerevisiae deletion strains, locus YDR334W, strain swr1, stronger effect = lower value 0.99 | S. cerevisiae deletion strains, locus YDR335W, strain msn5, stronger effect = lower value 0.995 | S. cerevisiae deletion strains, locus YDR388W, stronger effect = lower value 1 | S. cerevisiae deletion strains, locus YDR392W, strain spt3, stronger effect = lower value 1.01 | S. cerevisiae deletion strains, locus YDR502C, strain sam2, stronger effect = lower value 1.04 | S. cerevisiae deletion strains, locus YEL003W, strain gim4, stronger effect = lower value 0.998 | S. cerevisiae deletion strains, locus YEL037C, strain rad23, stronger effect = lower value 0.99 | S. cerevisiae deletion strains, locus YEL061C, strain CIN8 (second series), stronger effect = lower value 1.01 | S. cerevisiae deletion strains, locus YER015W, strain faa2, stronger effect = lower value 0.99 | S. cerevisiae deletion strains, locus YER016W, strain bim1, stronger effect = lower value 0.994 | S. cerevisiae deletion strains, locus YER110C, stronger effect = lower value 1.02 | S. cerevisiae deletion strains, locus YER111C, strain swi4, stronger effect = lower value 0.989 | S. cerevisiae deletion strains, locus YER155C, strain BEM2 (second series), stronger effect = lower value 1 | S. cerevisiae deletion strains, locus YER155C, strain BEM2, stronger effect = lower value 1 | S. cerevisiae deletion strains, locus YER167W, strain BCK2, stronger effect = lower value 1 | S. cerevisiae deletion strains, locus YFR010W, strain ubp6, stronger effect = lower value 1.01 | S. cerevisiae deletion strains, locus YGL078C, strain dbp3, stronger effect = lower value 1.04 | S. cerevisiae deletion strains, locus YGL086W, strain mad1, stronger effect = lower value 1 | S. cerevisiae deletion strains, locus YGL167C, strain pmr1, stronger effect = lower value 0.99 | S. cerevisiae deletion strains, locus YGL173C, strain kem1, stronger effect = lower value 0.998 | S. cerevisiae deletion strains, locus YGL227W, strain vid30, stronger effect = lower value 1 | S. cerevisiae deletion strains, locus YGL240W, strain doc1, stronger effect = lower value 0.994 | S. cerevisiae deletion strains, locus YGL248W, strain PDE1, stronger effect = lower value 1.04 | S. cerevisiae deletion strains, locus YGL253W, strain hxk2, stronger effect = lower value 1 | S. cerevisiae deletion strains, locus YGR078C, strain PAC10, stronger effect = lower value 1.04 | S. cerevisiae deletion strains, locus YGR135W, strain pre9, stronger effect = lower value 1.06 | S. cerevisiae deletion strains, locus YGR252W, strain gcn5, stronger effect = lower value 1.09 | S. cerevisiae deletion strains, locus YHR013C, strain ard1, stronger effect = lower value 1 | S. cerevisiae deletion strains, locus YHR027C, strain rpn1, stronger effect = lower value 0.996 | S. cerevisiae deletion strains, locus YHR030C, strain SLT2, stronger effect = lower value 0.996 | S. cerevisiae deletion strains, locus YHR079C, strain IRE1 (second series), stronger effect = lower value 1.01 | S. cerevisiae deletion strains, locus YHR079C, strain IRE1, stronger effect = lower value 0.994 | S. cerevisiae deletion strains, locus YHR094C, strain hxt1, stronger effect = lower value 1.02 | S. cerevisiae deletion strains, locus YHR129C, strain ARP1, stronger effect = lower value 1.01 | S. cerevisiae deletion strains, locus YHR142W, strain chs7, stronger effect = lower value 1.01 | S. cerevisiae deletion strains, locus YHR200W, strain rpn10, stronger effect = lower value 1.03 | S. cerevisiae deletion strains, locus YIL066C, strain RNR3, stronger effect = lower value 1.01 | S. cerevisiae deletion strains, locus YIL073C, strain SPO22, stronger effect = lower value 1.06 | S. cerevisiae deletion strains, locus YIL125W, strain kgd1, stronger effect = lower value 1.01 | S. cerevisiae deletion strains, locus YIR030C, strain dcg1, stronger effect = lower value 0.996 | S. cerevisiae deletion strains, locus YJL092W, strain hpr5, stronger effect = lower value 0.995 | S. cerevisiae deletion strains, locus YJL095W, strain BCK1 (second series), stronger effect = lower value 1.02 | S. cerevisiae deletion strains, locus YJL095W, strain BCK1, stronger effect = lower value 1.05 and 0.98 | S. cerevisiae deletion strains, locus YJL115W, strain asf1, stronger effect = lower value 0.99 | S. cerevisiae deletion strains, locus YJL129C, strain trk1, stronger effect = lower value 1.01 | S. cerevisiae deletion strains, locus YJL134W, strain LCB3, stronger effect = lower value 1 | S. cerevisiae deletion strains, locus YJL154C, strain vps35, stronger effect = lower value 0.998 | S. cerevisiae deletion strains, locus YJL164C, strain tpk1, stronger effect = lower value 0.997 | S. cerevisiae deletion strains, locus YJL166W, strain qcr8, stronger effect = lower value 0.997 | S. cerevisiae deletion strains, locus YJL168C, strain set2, stronger effect = lower value 1.01 | S. cerevisiae deletion strains, locus YJL187C, strain SWE1 (second series), stronger effect = lower value 1.05 | S. cerevisiae deletion strains, locus YJL187C, strain SWE1, stronger effect = lower value 0.997 | S. cerevisiae deletion strains, locus YJR066W, strain TOR1, stronger effect = lower value 0.953 | S. cerevisiae deletion strains, locus YKL009W, strain mrt4, stronger effect = lower value 0.998 | S. cerevisiae deletion strains, locus YKL068W, stronger effect = lower value 1.01 | S. cerevisiae deletion strains, locus YKL085W, strain MDH1 (second series), stronger effect = lower value 1.01 | S. cerevisiae deletion strains, locus YKL085W, strain MDH1, stronger effect = lower value 1.01 | S. cerevisiae deletion strains, locus YKL160W, strain elf1, stronger effect = lower value 0.998 | S. cerevisiae deletion strains, locus YKL190W, strain CNB1, stronger effect = lower value 1.01 | S. cerevisiae deletion strains, locus YKR001C, strain vps1, stronger effect = lower value 1.01 | S. cerevisiae deletion strains, locus YKR026C, strain gcn3, stronger effect = lower value 0.999 | S. cerevisiae deletion strains, locus YKR091W, strain srl3, stronger effect = lower value 0.996 | S. cerevisiae deletion strains, locus YLL001W, strain dnm1, stronger effect = lower value 1 | S. cerevisiae deletion strains, locus YLL026W, stronger effect = lower value 0.983 | S. cerevisiae deletion strains, locus YLL041C, strain sdh2, stronger effect = lower value 1.02 | S. cerevisiae deletion strains, locus YLR027C, strain aat2, stronger effect = lower value 0.985 | S. cerevisiae deletion strains, locus YLR039C, strain RIC1, stronger effect = lower value 1.06 | S. cerevisiae deletion strains, locus YLR058C, strain SHM2, stronger effect = lower value 1.02 | S. cerevisiae deletion strains, locus YLR102C, strain apc9, stronger effect = lower value 1 | S. cerevisiae deletion strains, locus YLR113W, strain HOG1, stronger effect = lower value 0.975 | S. cerevisiae deletion strains, locus YLR221C, strain rsa3, stronger effect = lower value 1 | S. cerevisiae deletion strains, locus YLR258W, strain gsy2, stronger effect = lower value 0.993 | S. cerevisiae deletion strains, locus YLR262C, strain YPT6 (second series), stronger effect = lower value 1.02 | S. cerevisiae deletion strains, locus YLR268W, strain sec22, stronger effect = lower value 0.992 | S. cerevisiae deletion strains, locus YLR320W, strain mms22, stronger effect = lower value 1 | S. cerevisiae deletion strains, locus YLR342W, strain FKS1, stronger effect = lower value 0.994 | S. cerevisiae deletion strains, locus YLR357W, strain rsc2, stronger effect = lower value 0.968 | S. cerevisiae deletion strains, locus YLR370C, strain arc18, stronger effect = lower value 0.986 | S. cerevisiae deletion strains, locus YLR371W, strain rom2, stronger effect = lower value 1 | S. cerevisiae deletion strains, locus YLR384C, strain iki3, stronger effect = lower value 0.999 | S. cerevisiae deletion strains, locus YLR418C, strain cdc73, stronger effect = lower value 1.05 | S. cerevisiae deletion strains, locus YML016C, strain PPZ1, stronger effect = lower value 1.01 | S. cerevisiae deletion strains, locus YML032C, strain rad52, stronger effect = lower value 1 | S. cerevisiae deletion strains, locus YML120C, strain ndi1, stronger effect = lower value 1.01 | S. cerevisiae deletion strains, locus YML124C, strain tub3, stronger effect = lower value 0.999 | S. cerevisiae deletion strains, locus YMR058W, strain fet3, stronger effect = lower value 1 | S. cerevisiae deletion strains, locus YMR078C, strain ctf18, stronger effect = lower value 1.01 | S. cerevisiae deletion strains, locus YMR125W, strain sto1, stronger effect = lower value 0.982 | S. cerevisiae deletion strains, locus YMR129W, stronger effect = lower value 1.02 | S. cerevisiae deletion strains, locus YMR205C, strain PFK2, stronger effect = lower value 0.997 | S. cerevisiae deletion strains, locus YMR223W, strain ubp8, stronger effect = lower value 1.02 | S. cerevisiae deletion strains, locus YMR231W, strain pep5, stronger effect = lower value 0.995 | S. cerevisiae deletion strains, locus YMR263W, strain SAP30, stronger effect = lower value 1.02 | S. cerevisiae deletion strains, locus YMR307W, strain GAS1, stronger effect = lower value 0.976 | S. cerevisiae deletion strains, locus YNL067W, strain RPL9B, stronger effect = lower value 1.03 | S. cerevisiae deletion strains, locus YNL071W, strain lat1, stronger effect = lower value 0.999 | S. cerevisiae deletion strains, locus YNL153C, strain GIM3, stronger effect = lower value 1.04 | S. cerevisiae deletion strains, locus YNL183C, strain NPR1, stronger effect = lower value 0.957 | S. cerevisiae deletion strains, locus YNL209W, strain ssb2, stronger effect = lower value 0.978 | S. cerevisiae deletion strains, locus YNL233W, strain BNI4, stronger effect = lower value 1.04 | S. cerevisiae deletion strains, locus YNL248C, strain rpa49, stronger effect = lower value 1.02 | S. cerevisiae deletion strains, locus YNL250W, strain rad50, stronger effect = lower value 1.03 | S. cerevisiae deletion strains, locus YNL271C, strain bni1, stronger effect = lower value 1.01 | S. cerevisiae deletion strains, locus YNL298W, strain CLA4, stronger effect = lower value 1.01 | S. cerevisiae deletion strains, locus YNL307C, strain MCK1, stronger effect = lower value 1.02 | S. cerevisiae deletion strains, locus YNL322C, strain KRE1 (second series), stronger effect = lower value 0.983 | S. cerevisiae deletion strains, locus YNR049C, strain mso1, stronger effect = lower value 0.992 | S. cerevisiae deletion strains, locus YNR052C, strain pop2, stronger effect = lower value 1.03 | S. cerevisiae deletion strains, locus YOL012C, strain htz1 1.56 | S. cerevisiae deletion strains, locus YOL147C, strain pex11, stronger effect = lower value 1.01 | S. cerevisiae deletion strains, locus YOR001W, strain rrp6, stronger effect = lower value 1.01 | S. cerevisiae deletion strains, locus YOR061W, strain CKA2, stronger effect = lower value 1.01 | S. cerevisiae deletion strains, locus YOR069W, strain VPS5, stronger effect = lower value 1.01 | S. cerevisiae deletion strains, locus YOR070C, strain gyp1, stronger effect = lower value 0.98 | S. cerevisiae deletion strains, locus YOR080W, strain dia2, stronger effect = lower value 0.998 | S. cerevisiae deletion strains, locus YOR083W, strain WHI5, stronger effect = lower value 0.994 | S. cerevisiae deletion strains, locus YOR106W, strain vam3, stronger effect = lower value 1.01 | S. cerevisiae deletion strains, locus YOR136W, strain idh2, stronger effect = lower value 1.01 | S. cerevisiae deletion strains, locus YOR144C, strain elg1, stronger effect = lower value 1 | S. cerevisiae deletion strains, locus YOR184W, strain ser1, stronger effect = lower value 0.995 | S. cerevisiae deletion strains, locus YOR231W, strain MKK1, stronger effect = lower value 0.969 | S. cerevisiae deletion strains, locus YOR265W, strain rbl2, stronger effect = lower value 0.981 | S. cerevisiae deletion strains, locus YOR270C, strain vph1, stronger effect = lower value 1.03 | S. cerevisiae deletion strains, locus YOR290C, strain snf2, stronger effect = lower value 0.994 | S. cerevisiae deletion strains, locus YOR316C, strain cot1, stronger effect = lower value 1.02 | S. cerevisiae deletion strains, locus YPL051W, strain arl3, stronger effect = lower value 0.972 | S. cerevisiae deletion strains, locus YPL078C, strain atp4, stronger effect = lower value 1 | S. cerevisiae deletion strains, locus YPL106C, strain sse1, stronger effect = lower value 0.963 | S. cerevisiae deletion strains, locus YPL240C, strain hsp82, stronger effect = lower value 0.996 | S. cerevisiae deletion strains, locus YPL256C, strain CLN2, stronger effect = lower value 1.01 | S. cerevisiae deletion strains, locus YPR119W, strain clb2, stronger effect = lower value 1 | S. cerevisiae deletion strains, locus YPR141C, strain kar3, stronger effect = lower value 0.993 | S. cerevisiae deletion strains, locus YPR163C, strain tif3, stronger effect = lower value 1.01 | S. cerevisiae deletion strains, locus YPR167C, strain met16, stronger effect = lower value 1.01 | S. cerevisiae deletion strains, strain wtn01, stronger effect = lower value 0.986 | S. cerevisiae strains, strain wild type, stronger effect = lower value 1.02
